# Test results reported in PubChem BioAssay AID1259420 (Broad Institute, 2018).
# Screen size: about 1,000 compounds; about 250 (25%) were called active. Roughly 31% stayed inconclusive and do not appear here. Not all results are given here. Potency and affinity values are given separately. Values without a mark were called inactive. How the calls were made is not given here.
# Experiment: T. gondii intracellular growth, IFN-gamma absent, dose response, cell-based (AID 1259420);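 further: host cells were HeLa; final incubation lasted 72 hours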
# Conditions: Toxoplasma gondii growth in host cells, no IFN-gamma; at 19.5 µM unless noted
row,SMILES,max activity
1,COc1cccc(C(=O)Nc2ccc3c(c2)C(=O)N(C)[C@@H]2CC[C@H](CC(=O)N[C@H](C)c4ccccc4)O[C@@H]2CO3)c1,-19.3% [at 1.2 µM]
2,Cc1ccccc1-c1ccc([C@H]2[C@H](CO)N3CCCCN(S(=O)(=O)Cc4ccccc4)C[C@@H]23)cc1,27%
3,O=C(NCC1CC1)C1CN(C(=O)c2ccoc2)CC12CCOCC2 (centres undefined),10.2% [at 0.16 µM]
4,CS(=O)(=O)N1CC(=O)N2[C@H](C1)[C@@H](c1ccc(C#CCC3CCCC3)cc1)[C@@H]2CO,17.8% [at 0.3 µM]
5,Cc1ccccc1S(=O)(=O)N1CC[C@H]2[C@H](CO)Nc3ccc(-c4ccc(F)cc4)cc3[C@H]21,-15.5% [at 5 µM]
6,CC(C)CNC(=O)C1Cn2ccnc2C2(CCN(c3ncccn3)CC2)O1 (centres undefined),-6.18%
7,Fc1cccc(CN2CCC3(CC2)CC(OCC2CC2)CO3)c1 (centres undefined),-29.4% [at 10 µM]
8,COc1cccc(-c2nn(CC3CC3)c3c2[C@@H]2CN(C(=O)c4ccccc4)C[C@@H]2C3)c1,29.4%
9,O=C(Cc1cccnc1)N1CC(=O)N2[C@H](CO)[C@@H](c3ccc(/C=C/c4ccccc4)cc3)[C@@H]2C1,14.8%
10,O=C(Cc1cccnc1)N1CC(=O)N2[C@H](CO)[C@@H](c3ccc(/C=C/c4ccccc4)cc3)[C@H]2C1,15.6%
11,COCC(=O)N1CC(=O)N2[C@H](CO)[C@@H](c3ccc(-c4ccccc4F)cc3)[C@H]2C1,10.5% [at 0.3 µM]
12,O=C(Cc1cccnc1)N1CC(=O)N2[C@H](CO)[C@H](c3ccc(/C=C/c4ccccc4)cc3)[C@@H]2C1,-6.67% [at 10 µM]
13,Cc1ccccc1-c1ccc([C@@H]2[C@H](CO)N3C(=O)CN(C(=O)c4ccncc4)C[C@@H]23)cc1,13%
14,COC(=O)/C=c1\sc2nc(=O)c(C)nn2c1=O,-11.2% [at 10 µM]
15,Cc1cccc(S(=O)(=O)N2CCc3nc(-c4cnn(C)c4)nc(NC4CC4)c3C2)c1,-22.6% [at 1.2 µM]
16,COc1ccc(S(=O)(=O)N2CCC(c3nc4ccc(-c5ccncc5)cn4n3)CC2)cc1,-32.4% [at 10 µM]
17,COc1ccccc1-c1ccc(C2[C@@H]3CN(S(=O)(=O)c4ccc(C)cc4)C[C@H]2N3)cc1 (some centres undefined),22.8%

row,SMILES,max activity
1,Cc1nc(N2CCCC2)nc2c1CCN(S(=O)(=O)c1ccccc1)CC2,-5.81% [at 10 µM]
2,CC(C)(C)NC(=O)[C@@H]1CC2CCCCC2CN1C[C@@H](O)[C@H](Cc1ccccc1)NC(=O)[C@H](CC(N)=O)NC(=O)c1ccc2ccccc2n1 (some centres undefined),-8.44%
3,CC/C(=C(\c1ccccc1)c1ccc(OCCN(C)C)cc1)c1ccccc1,22.1%
4,CCCNC(=O)c1cc(-c2ccn(CC3CC3)n2)n2ccccc12,-19.1% [at 10 µM]
5,Cc1ccc(-c2cc(O)c3c(c2)CN(C(=O)CCN2CCCO2)CCO3)s1,12.4% [at 10 µM]
6,N#Cc1ccc(-c2ccc([C@@H]3[C@@H](CO)N4C(=O)CNC[C@H]34)cc2)cc1,33.8%
7,O=C1CNC[C@@H]2[C@H](c3ccc(C#Cc4cccnc4)cc3)[C@H](CO)N12,16.3%
8,O=S1(=O)c2ccccc2C2(CCN(CC3CC3)C2)N1Cc1ccc(F)cc1 (centres undefined),13.7%
9,CN(Cc1ccccn1)C(=O)C1=NOC2(CCN(S(=O)(=O)c3cccc(F)c3)C2)C1 (centres undefined),-20.7% [at 10 µM]
10,CC(C)n1c(C(=O)Nc2cccc(F)c2)nc2c1CCN(Cc1ccccc1)C2,-15.6% [at 10 µM]
11,CCC(=O)N1CC(=O)N2[C@H](CO)[C@H](c3ccc(C#CCC(C)C)cc3)[C@H]2C1,13.7%
12,O=C1CNC[C@@H]2[C@H](c3ccc(C#Cc4cccnc4)cc3)[C@@H](CO)N12,-12.5% [at 0.16 µM]
13,COC1CCCC(C(=O)N2CCC3(CC2)C(=O)Nc2ccc(-c4ccc(C(C)=O)cc4)cc23)C1 (centres undefined),-15.4% [at 10 µM]
14,CC(C)CC#Cc1ccc([C@@H]2[C@H](CO)N3C(=O)CN(C(=O)c4cccc(F)c4)C[C@@H]23)cc1,12.3% [at 1.2 µM]
15,CC(C)CC#Cc1ccc([C@H]2[C@@H](CO)N3C(=O)CN(C(=O)c4cccc(F)c4)C[C@H]23)cc1,19.6%
16,CC(C)CC#Cc1ccc([C@H]2[C@H]3CN(C(=O)Nc4cc(F)ccc4F)CC(=O)N3[C@H]2CO)cc1,31.4%
17,CC(C)CC#Cc1ccc([C@H]2[C@@H](CO)N3C(=O)CN(C(=O)Nc4cc(F)ccc4F)C[C@H]23)cc1,17.1%
